# High-throughput results (PubChem)
# The list is a sample of the results.
# aSyn 5UTR act = Activators working through SNCA 5'UTR binding (MLPCN); AID 1814; 300,000 tested, 7.1% active; activity score, % (tested at 7.5 µM), hits read low; alpha-synuclein 5'UTR reporter, activators screen; in the data active = activity score below about -60%
# * hit, by the source's call.
SMILES,aSyn 5UTR act
Cc1nc2cc(C(=O)O)ccc2s1,-176.6*
CC(=O)C(Sc1nc(N2CCOCC2)nc(N2CCOCC2)n1)C(=O)Nc1ccccc1 (centres undefined),-66.0*
COc1ccc(Oc2c(C)oc3cc(OC(=O)N4CCOCC4)ccc3c2=O)cc1,56.2
Cc1ccn2c(C(=O)c3ccc(Cl)cc3)cnc2c1,-81.5*
COc1ccc(C(=O)Nc2ccc(N3CCN(C)CC3)cc2)cc1,-164.6*
O=C(Cc1ccccc1)Nc1ccc(NC(=O)c2ccccc2)nc1,-183.6*
Cc1ccc(Nc2nc(N)nc(-c3oc4ccccc4c3C)n2)cc1,91.1
C=CCn1c(=O)/c(=C2/Sc3cc(OC)ccc3N2C)s/c1=C1\C(=O)N(CC)C(=S)N1C,-98.0*
Cc1cccc(-n2ncc3c(N(CCO)CCO)ncnc32)c1,-105.7*
Cc1ccc2[nH]c(C(=O)N/N=C/c3ccc([N+](=O)[O-])cc3)c(C)c2c1,-62.9*
CCOC(=O)c1ccc2[nH]c(C)c(C)c2c1,-85.9*
N/C(=N\c1nc2ccccc2o1)NC(=O)c1ccccc1Br,-184.3*
Cc1csc(-c2coc3cc(O)cc(C)c3c2=O)n1,-207.1*
O=C(N/N=C/c1ccccc1Cl)c1cccc(F)c1,-138.1*
CC1SCC(NC(=O)c2ccc(Cl)cc2)CS1 (centres undefined),-110.9*
CC(=O)c1ccc(NC(=S)NCCc2cccc(Cl)c2)cc1,-178.7*
COc1ccc(-c2csc(NC(=O)CSc3n[nH]c(C)n3)n2)cc1,-103.6*
Cc1ccc(OCc2ccc(C(=O)Nc3nccs3)o2)cc1,-88.3*
CCOc1c(Br)cc(CNc2ccc3c(c2)OCCO3)cc1OC,96.8
CCSc1ccc(NC(=O)c2cccnc2)cc1,-66.1*
Cc1ccccc1-c1nnc(-c2cccs2)o1,-115.9*
O=C(CCNc1cc(Cl)cc(Cl)c1)c1cccs1,-93.5*
O=C(COc1ccc2ccccc2c1)N1CCCC1,-68.1*
CC(=O)NC(c1ccc(C)cc1)c1cc(Cl)c2cccnc2c1O (centres undefined),59.9
Cc1ccc(NC(=O)c2oc3ccccc3c2C)nc1,-94.1*
SMILES,aSyn 5UTR act
Cc1nc(-c2cc(-c3ccc(Cl)cc3)no2)cs1,-137.0*
Cc1ccnc(NC(=O)c2ccc(S(=O)(=O)N3CCCCCC3)cc2)c1,-119.1*
Cc1ccc2nc(NC(=O)C3CC3C)sc2c1 (centres undefined),-104.9*
c1ccc(-c2nnc(-c3ccccn3)nc2NC2CCCCC2)cc1,101.2
COc1cccc(NC(=O)/C=C/c2ccccc2[N+](=O)[O-])c1,-202.4*
Cc1nn(-c2ccccc2)c(C)c1Cc1ccc(O)cc1,-117.1*
CC/C(=N\NC(=O)c1csc(C)c1C)c1cccs1,-181.8*
O=C(Nc1ccc2c(c1)CCCN2C(=O)c1ccco1)c1cc([N+](=O)[O-])ccc1Cl,-94.0*
O=C(NC1CC1)c1c(O)c2ccccc2[nH]c1=O,-67.9*
COc1ccc(OCc2cc(C(=O)N(C)Cc3cc(C4CC4)n[nH]3)no2)c(Cl)c1,-189.0*
CC1(C)Cc2nc3sc(C(=O)NCCCO)c(N)c3cc2CS1,-92.3*
Fc1ccc(-c2csc(N3CCSCC3)n2)cc1,-62.7*
O=C(Nc1ccc(-c2noc(COc3ccccc3Cl)n2)cc1)c1ccco1,-139.9*
Cc1nc(-n2[nH]c3c(c2=O)CCCC3)[nH]c(=O)c1Cc1ccccc1,89.8
COc1ccc(/C=C2\CC/C(=C\c3ccc(OC)c(OC)c3)C2=O)cc1OC,-73.9*
Cc1csc(NC(=O)c2sccc2C)n1,-68.4*
COc1cccc(/C(N)=N/OC(=O)Cc2ccccc2[N+](=O)[O-])c1,-77.1*
COc1ccccc1N1CCN(/N=C/C=C\c2ccco2)CC1,-135.7*
COc1ccc(CNC(=O)c2ccc(N3CCCC3=O)cc2)cc1,-71.0*
CCCCC(=O)NC(c1ccc(N(CC)CC)cc1)c1ccc2cccnc2c1O (centres undefined),67.9
Brc1ccc(-n2cnc(-c3ccccc3)c2)cc1,-136.0*
COc1ccc(-c2cc(-c3ccc(OC)cc3)[nH]n2)cc1,-155.1*
CN1CCc2c(sc3c2C(=O)NC(c2cccs2)N3)C1 (centres undefined),-102.8*
NC(=O)c1ccccc1NC(=O)/C=C/c1c(Cl)cccc1Cl,-188.9*
COc1ccc(NC(=O)n2ncc3c(C)cccc32)cc1OC,-164.7*
SMILES,aSyn 5UTR act
c1ccc(OCc2nc(-c3cccs3)no2)cc1,-173.3*
CCCOc1ncnc2c1sc1nc3c(cc12)COC(C)(C)C3,-111.9*
Cc1[nH]n(-c2nc(-c3ccc(Cl)cc3)cs2)c(=O)c1N=Nc1ccc(O)cc1,-118.2*
Cc1oc(-c2ccc(-c3ccccc3)cc2)nc1CN(C)C1CCOC1 (centres undefined),-113.4*
CCC(=O)Nc1ccc(OCc2nc3ccccc3s2)cc1,-124.7*
COC(=O)NCC(C)OC(=O)Nc1ccc(Cl)cc1 (centres undefined),-94.8*
C(=N\C(/N=C/c1ccco1)c1ccco1)/c1ccco1,-67.7*
Cn1cc(C(=O)N2CCc3ccccc32)cn1,-63.0*
Cn1c(=O)c(C(=O)NCc2ccccc2)c(O)c2ccccc21,-74.0*
Cc1cc(SCC(=O)c2cccc([N+](=O)[O-])c2)nc(=O)[nH]1,-90.9*
COc1ccc(CCn2c(=N)c(C(=O)NCC3CCCO3)cc3c(=O)n4cccc(C)c4nc32)cc1 (centres undefined),-115.8*
Cc1ccc(S(=O)(=O)c2nc(S(=O)(=O)c3ccc(C)cc3)c(N3CCN(CCO)CC3)s2)cc1,-63.9*
CC(C)CNc1nc(N)c([N+](=O)[O-])c(NCC2CCCO2)n1 (centres undefined),51.0
CCOc1ccc2c(c1)c(N=O)c(O)n2C,-64.9*
O=C(/C=C/c1ccccc1Cl)Nc1cccc(S(=O)(=O)NC2=NCCCCC2)c1,-81.6*
O=C(Nc1ccc2nc[nH]c2c1)c1ccco1,-74.4*
C/C(=N\Nc1ccc(F)cc1F)c1ccc(Br)s1,-81.0*
O=C(CN1CC[n+]2c(-c3cccs3)csc21)c1ccc(-c2ccccc2)cc1,-64.6*
Cc1ccc(NC(=O)CCCc2ccccc2)c([N+](=O)[O-])c1,-76.3*
O=c1[nH]c(COc2ccc(Cl)cc2Cl)nc2ccccc12,-188.9*
CC(C)c1ccc(/C=C/C2=NNC(=O)CC2)cc1,87.4
O=C(N/N=C\c1cn[nH]c1-c1ccccc1)c1cccnc1,-66.6*
O=C(Nc1cccnc1)c1cnc2ccccc2n1,-72.8*
C/C(=N/NC(=O)c1ccc(Br)o1)c1cccs1,-72.9*
O=C(NCCSc1ccccn1)c1ccc(Cl)cc1Cl,-92.5*
SMILES,aSyn 5UTR act
O=C(COc1ccccc1)Nc1cc(Cl)ccc1Cl,-91.4*
O=C(c1cc(COc2ccc(F)cc2Cl)on1)N1CCSCC1,-197.2*
Cc1nc(/C=C/c2ccccc2)cc(/C=C/c2ccccc2)n1,-103.6*
COc1ccc(C2CC(c3ccc4ccccc4c3)=NN2C(=O)CN2CCC(C(N)=O)CC2)cc1 (centres undefined),-133.7*
O=C(c1ccccc1)c1cc([N+](=O)[O-])ccc1N1CCOCC1,101.3
COc1cc(NC2c3ccccc3C(=O)N2c2ccc(C)cn2)cc(OC)c1OC (centres undefined),-76.9*
O=C(NNC(=S)Nc1ccc(F)cc1F)c1ccco1,-108.6*
CCc1ccccc1NC(=O)c1ccc([N+](=O)[O-])s1,-68.0*
Clc1ccccc1-c1nc2ccccc2[nH]1,-112.9*
O=C(Nc1ccc2c(c1)OCO2)c1c(Cl)nc2sccn12,-205.5*
Cc1ccc(-c2nc(Nc3cccc(C)c3)sc2CC(=O)O)cc1,-143.3*
